LYP act = LYP (human) phosphatase activation; recombinant LYP, DiFMUP fluorescence; 0 = plate median, 100 = signal doubled; activation, % at 2 µM; 96,000 compounds, 0.11% hits;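 active = activation at 2 µM above a set limit, the mean plus 5 SD, cut at about 37% in these data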
Target sequence (Q9Y2R2 whole entry, looked up): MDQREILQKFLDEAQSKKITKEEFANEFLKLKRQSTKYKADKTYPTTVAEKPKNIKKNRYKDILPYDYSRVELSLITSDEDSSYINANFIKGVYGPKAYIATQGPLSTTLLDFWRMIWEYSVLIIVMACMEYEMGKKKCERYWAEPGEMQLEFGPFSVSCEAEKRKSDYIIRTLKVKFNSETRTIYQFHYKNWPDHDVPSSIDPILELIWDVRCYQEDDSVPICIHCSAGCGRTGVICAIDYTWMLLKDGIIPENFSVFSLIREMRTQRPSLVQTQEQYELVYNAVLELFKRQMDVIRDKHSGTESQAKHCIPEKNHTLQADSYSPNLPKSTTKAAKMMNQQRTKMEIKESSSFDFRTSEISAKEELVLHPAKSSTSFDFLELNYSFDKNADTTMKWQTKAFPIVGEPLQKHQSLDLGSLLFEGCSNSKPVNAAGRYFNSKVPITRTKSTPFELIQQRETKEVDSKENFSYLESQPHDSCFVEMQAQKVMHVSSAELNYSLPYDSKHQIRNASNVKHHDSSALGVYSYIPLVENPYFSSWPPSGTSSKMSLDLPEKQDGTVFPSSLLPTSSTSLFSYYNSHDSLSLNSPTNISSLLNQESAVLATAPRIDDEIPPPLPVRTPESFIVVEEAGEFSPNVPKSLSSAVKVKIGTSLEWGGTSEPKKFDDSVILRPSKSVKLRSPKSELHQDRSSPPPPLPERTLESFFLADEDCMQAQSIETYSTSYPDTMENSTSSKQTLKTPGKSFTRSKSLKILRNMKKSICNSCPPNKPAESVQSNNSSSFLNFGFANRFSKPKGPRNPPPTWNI
Measles CPE = protection of cells from measles virus; Measles virus-infected cells, CPE protection, absorbance; protection (pct of control), % at 4 µM; 140,000 compounds, 1.5% hits; AID 841; in the data active = protection mostly above about 24%, no sharp cut-off; inactive = mostly below about 26%
PTPN22 inh 2 = blocks human PTPN22 phosphatase activity; recombinant LYP catalytic domain, DiFMUP fluorescence; inhibition, % at 2 µM; 96,000 compounds, 0.21% hits; AID 640;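 active = inhibition at 2 µM at or above a set limit, the screen mean plus 3 SD, cut at about 24% in these data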
PTPN22 act conf = LYP (PTPN22) phosphatase activation confirmation. Recombinant LYP, DIFMUP fluorescence; zero set by plate's median compound well. activation, % at 2 µM. shares compounds with LYP act. 100 tested, under 10 active. AID 1031; call rule not given here
Hits are given with their value. Rows were chosen to be rich in hits. Some 1.7% of all compounds tested hit in one or more screens of this group.

`OCCOc1ccc(C2=NCCO2)cc1` gave LYP act 38, Measles CPE inactive, PTPN22 inh 2 inactive and PTPN22 act conf inactive.
`O=C(NCC(c1cccs1)N1CCOCC1)c1ccccc1NS(=O)(=O)c1ccc(Cl)c([N+](=O)[O-])c1` (stereo not given) gave Measles CPE inactive.
`O=C(Nc1cccnc1)c1cccnc1Cl` gave LYP act 38, Measles CPE inactive, PTPN22 inh 2 inactive and PTPN22 act conf inactive.
CCC(NS(=O)(=O)c1ccc(C)cc1)C(=O)N1CCN(c2ccccn2)CC1 (stereo not given) was read as LYP act inactive, Measles CPE inactive and PTPN22 inh 2 inactive.
`COc1cccc(SCc2noc(C(=O)NCC3CCCO3)c2C(=O)O)c1` (stereo not given) gave LYP act 54, Measles CPE inactive, PTPN22 inh 2 inactive and PTPN22 act conf inactive.
For O=[N+]([O-])c1ccc(NC2CCCC2)cc1 the results were Measles CPE inactive.
Cc1nn(Cc2ccc(Cl)cc2)c(C)c1NC(=O)c1cc(-c2ccc3c(c2)OCO3)on1 was read as LYP act inactive, Measles CPE inactive and PTPN22 inh 2 inactive.
For Cc1cc(C)c(C#N)c(SCC(=O)N2CCCCC2)n1 the results were LYP act inactive, Measles CPE inactive and PTPN22 inh 2 inactive.
`CCc1ccc(C2CC(c3ccc(Cl)cc3)=NNC2=O)cc1` (stereo not given) gave LYP act inactive, Measles CPE inactive and PTPN22 inh 2 inactive.
For Cc1ccc2c(c1)-c1c(ssc1=S)C(C)(C)N2C(=O)CSc1nncn1C the results were LYP act inactive, Measles CPE inactive and PTPN22 inh 2 inactive.
CCn1cc(C2Nc3ccccc3C(=O)N2O)c(C)n1 (stereo not given) was read as LYP act inactive, Measles CPE inactive and PTPN22 inh 2 inactive.
For NC(=O)c1nc(N2CCOCC2)nc(N2CCOCC2)n1 the results were LYP act 41, Measles CPE inactive, PTPN22 inh 2 inactive and PTPN22 act conf inactive.
For Cc1cccc(CSc2ncc(CO)n2C)c1 the results were LYP act 38, Measles CPE inactive, PTPN22 inh 2 inactive and PTPN22 act conf inactive.
For Cc1cccc(N/C=C/c2onc(C)c2[N+](=O)[O-])c1 the results were LYP act inactive, Measles CPE inactive and PTPN22 inh 2 inactive.
Screening CCOc1cc(S(=O)(=O)NCc2ccccn2)ccc1Cl returned LYP act 37, Measles CPE inactive, PTPN22 inh 2 inactive and PTPN22 act conf inactive.
`O=S(=O)(NCCCCCNS(=O)(=O)c1ccccc1)c1ccccc1` gave LYP act inactive, Measles CPE inactive and PTPN22 inh 2 inactive.
`Cc1ccccc1CN1CCCNC1=O` gave LYP act inactive, Measles CPE inactive and PTPN22 inh 2 inactive.
For Cc1ccc(C(=O)COC(=O)c2cccs2)cc1 the results were LYP act inactive, Measles CPE inactive and PTPN22 inh 2 inactive.
For C=C(Cl)COc1cc(C)cc2oc(=O)cc(CC)c12 the results were LYP act inactive, Measles CPE inactive and PTPN22 inh 2 inactive.
Screening CCC(NS(=O)(=O)c1c(C)[nH]c(=O)[nH]c1=O)C12CC3CC(CC(C3)C1)C2 (stereo not given) returned Measles CPE inactive.
For CC1CCN(c2ncnc3nc[nH]c23)CC1 the results were LYP act 42, Measles CPE inactive, PTPN22 inh 2 inactive and PTPN22 act conf inactive.
`c1ccc2c(c1)ncn2CCCOc1ccc2c(c1)CCC2` gave LYP act inactive, Measles CPE inactive and PTPN22 inh 2 inactive.
`COc1ccccc1NC(=O)Cc1noc(CSc2nnc(C)s2)n1` gave LYP act 46, Measles CPE inactive, PTPN22 inh 2 inactive and PTPN22 act conf inactive.
Screening O=C(CN1CCN(c2ccccc2)CC1)Nc1ccccc1Sc1ccccc1 returned Measles CPE inactive.
Screening COc1cccc(OC)c1C(=O)NC(=S)Nc1ccc2c(c1)Cc1ccccc1-2 returned LYP act inactive, Measles CPE inactive and PTPN22 inh 2 inactive.
For CCOc1ccc(/C=N/OCC(=O)Nc2ccc(OCc3ccccc3)cc2)cc1OC the results were Measles CPE inactive.
Screening O=C(CCl)N(c1ccccc1)C1CCS(=O)(=O)C1 (stereo not given) returned Measles CPE inactive.
Screening Cc1ccccc1OCC(=O)OC(C)CN1CCN(C)CC1 (stereo not given) returned LYP act 48, Measles CPE inactive, PTPN22 inh 2 inactive and PTPN22 act conf inactive.
COc1ccc(Nc2c(C)cccc2C)cc1 was read as LYP act 39, Measles CPE inactive, PTPN22 inh 2 inactive and PTPN22 act conf inactive.
Screening CCOc1ccc(S(=O)(=O)NNC(=O)c2cc3ccccc3o2)cc1 returned Measles CPE inactive.
For CCOC(=O)C(Oc1ccc2c(-c3ccc(OC)cc3)cc(=O)oc2c1C)c1ccccc1 (stereo not given) the results were LYP act 44, Measles CPE inactive, PTPN22 inh 2 inactive and PTPN22 act conf inactive.

Screening results from PubChem.
